About 2,000 (36%) of roughly 5,500 compounds were called active. About 18% were inconclusive and are not listed. No stated cut-off is given here; in the data, active means normalized growth mostly below about 0.91 (no sharp cut-off); inconclusive means no clear call, values can overlap the other calls; inactive means mostly above about 0.92. The list shows a part of the results.
Experiment: chemical genetic growth profiling, strain panel (AID 1159580);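 further: tested at 20 µM; growth read once vehicle control cultures reached saturation at 30 °C; 1 = growth at the plate median or of vehicle wells; lower values mean less growth of the strain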
Conditions: growth OD

Measured: normalized growth

NC(N)=O
inactive: S. cerevisiae deletion strains, locus YJR075W, strain HOC1, hits give low values 1.02 | S. cerevisiae deletion strains, locus YKL009W, strain mrt4, hits give low values 1 | S. cerevisiae deletion strains, locus YKL068W, hits give low values 0.992 | S. cerevisiae deletion strains, locus YKL085W, strain MDH1 (second series), hits give low values 0.994 | S. cerevisiae deletion strains, locus YKL085W, strain MDH1, hits give low values 0.994 | S. cerevisiae deletion strains, locus YKL160W, strain elf1, hits give low values 1.02 | S. cerevisiae deletion strains, locus YKL190W, strain CNB1, hits give low values 1 | S. cerevisiae deletion strains, locus YKR001C, strain vps1, hits give low values 1 | S. cerevisiae deletion strains, locus YKR026C, strain gcn3, hits give low values 1.01 | S. cerevisiae deletion strains, locus YKR091W, strain srl3, hits give low values 1 | S. cerevisiae deletion strains, locus YLL001W, strain dnm1, hits give low values 1.01 | S. cerevisiae deletion strains, locus YLL026W, hits give low values 1.02 | S. cerevisiae deletion strains, locus YLL041C, strain sdh2, hits give low values 1.01 | S. cerevisiae deletion strains, locus YLR027C, strain aat2, hits give low values 1.02 | S. cerevisiae deletion strains, locus YLR039C, strain RIC1, hits give low values 1.05 | S. cerevisiae deletion strains, locus YLR058C, strain SHM2, hits give low values 0.99 | S. cerevisiae deletion strains, locus YLR102C, strain apc9, hits give low values 0.986 | S. cerevisiae deletion strains, locus YLR113W, strain HOG1, hits give low values 0.993 | S. cerevisiae deletion strains, locus YLR221C, strain rsa3, hits give low values 0.98 | S. cerevisiae deletion strains, locus YLR258W, strain gsy2, hits give low values 1 | S. cerevisiae deletion strains, locus YLR262C, strain YPT6 (second series), hits give low values 1.03 | S. cerevisiae deletion strains, locus YLR262C, strain YPT6, hits give low values 1.08 | S. cerevisiae deletion strains, locus YLR268W, strain sec22, hits give low values 1.02 | S. cerevisiae deletion strains, locus YLR320W, strain mms22, hits give low values 1 | S. cerevisiae deletion strains, locus YLR330W, strain CHS5, hits give low values 0.988 | S. cerevisiae deletion strains, locus YLR342W, strain FKS1 (second series), hits give low values 0.96 | S. cerevisiae deletion strains, locus YLR342W, strain FKS1, hits give low values 1.01 | S. cerevisiae deletion strains, locus YLR357W, strain rsc2, hits give low values 1.04 | S. cerevisiae deletion strains, locus YLR370C, strain arc18, hits give low values 1.02 | S. cerevisiae deletion strains, locus YLR371W, strain rom2, hits give low values 0.985 | S. cerevisiae deletion strains, locus YLR384C, strain iki3, hits give low values 1.01 | S. cerevisiae deletion strains, locus YLR418C, strain cdc73, hits give low values 1.01 | S. cerevisiae deletion strains, locus YML016C, strain PPZ1, hits give low values 0.999 | S. cerevisiae deletion strains, locus YML032C, strain rad52, hits give low values 1 | S. cerevisiae deletion strains, locus YML120C, strain ndi1, hits give low values 1.03 | S. cerevisiae deletion strains, locus YML124C, strain tub3, hits give low values 0.993 | S. cerevisiae deletion strains, locus YMR058W, strain fet3, hits give low values 1.02 | S. cerevisiae deletion strains, locus YMR078C, strain ctf18, hits give low values 0.992 | S. cerevisiae deletion strains, locus YMR125W, strain sto1, hits give low values 1 | S. cerevisiae deletion strains, locus YMR129W, hits give low values 1.01 | S. cerevisiae deletion strains, locus YMR205C, strain PFK2, hits give low values 1.02 | S. cerevisiae deletion strains, locus YMR223W, strain ubp8, hits give low values 0.992 | S. cerevisiae deletion strains, locus YMR231W, strain pep5, hits give low values 1 | S. cerevisiae deletion strains, locus YMR263W, strain SAP30, hits give low values 1.03 | S. cerevisiae deletion strains, locus YMR307W, strain GAS1, hits give low values 1.02 | S. cerevisiae deletion strains, locus YNL067W, strain RPL9B, hits give low values 1.05 | S. cerevisiae deletion strains, locus YNL071W, strain lat1, hits give low values 1.01 | S. cerevisiae deletion strains, locus YNL128W, strain TEP1, hits give low values 1.02 | S. cerevisiae deletion strains, locus YNL153C, strain GIM3, hits give low values 1.02 | S. cerevisiae deletion strains, locus YNL183C, strain NPR1, hits give low values 0.963 | S. cerevisiae deletion strains, locus YNL209W, strain ssb2, hits give low values 1.01 | S. cerevisiae deletion strains, locus YNL233W, strain BNI4, hits give low values 1 | S. cerevisiae deletion strains, locus YNL248C, strain rpa49, hits give low values 0.978 | S. cerevisiae deletion strains, locus YNL250W, strain rad50, hits give low values 0.991 | S. cerevisiae deletion strains, locus YNL271C, strain bni1, hits give low values 0.988 | S. cerevisiae deletion strains, locus YNL298W, strain CLA4, hits give low values 1 | S. cerevisiae deletion strains, locus YNL307C, strain MCK1, hits give low values 0.993 | S. cerevisiae deletion strains, locus YNL322C, strain KRE1 (second series), hits give low values 1.01 | S. cerevisiae deletion strains, locus YNL322C, strain KRE1, hits give low values 1 | S. cerevisiae deletion strains, locus YNR049C, strain mso1, hits give low values 1.02 | S. cerevisiae deletion strains, locus YNR052C, strain pop2, hits give low values 0.974 | S. cerevisiae deletion strains, locus YOL006C, strain TOP1, hits give low values 1.21 | S. cerevisiae deletion strains, locus YOL012C, strain htz1 1.36 | S. cerevisiae deletion strains, locus YOL147C, strain pex11, hits give low values 0.993 | S. cerevisiae deletion strains, locus YOR001W, strain rrp6, hits give low values 1.02 | S. cerevisiae deletion strains, locus YOR061W, strain CKA2, hits give low values 0.997 | S. cerevisiae deletion strains, locus YOR069W, strain VPS5, hits give low values 1.07 | S. cerevisiae deletion strains, locus YOR070C, strain gyp1, hits give low values 1.01 | S. cerevisiae deletion strains, locus YOR080W, strain dia2, hits give low values 1.02 | S. cerevisiae deletion strains, locus YOR083W, strain WHI5, hits give low values 1 | S. cerevisiae deletion strains, locus YOR106W, strain vam3, hits give low values 1.02 | S. cerevisiae deletion strains, locus YOR136W, strain idh2, hits give low values 0.993 | S. cerevisiae deletion strains, locus YOR144C, strain elg1, hits give low values 0.992 | S. cerevisiae deletion strains, locus YOR184W, strain ser1, hits give low values 0.992 | S. cerevisiae deletion strains, locus YOR231W, strain MKK1, hits give low values 0.993 | S. cerevisiae deletion strains, locus YOR265W, strain rbl2, hits give low values 1.02 | S. cerevisiae deletion strains, locus YOR270C, strain vph1, hits give low values 1.02 | S. cerevisiae deletion strains, locus YOR290C, strain snf2, hits give low values 0.992 | S. cerevisiae deletion strains, locus YOR316C, strain cot1, hits give low values 0.985 | S. cerevisiae deletion strains, locus YPL051W, strain arl3, hits give low values 1.01 | S. cerevisiae deletion strains, locus YPL055C, strain LGE1, hits give low values 1.07 | S. cerevisiae deletion strains, locus YPL078C, strain atp4, hits give low values 1.02 | S. cerevisiae deletion strains, locus YPL106C, strain sse1, hits give low values 0.987 | S. cerevisiae deletion strains, locus YPL240C, strain hsp82, hits give low values 1.01 | S. cerevisiae deletion strains, locus YPL241C, strain CIN2, hits give low values 1.07 | S. cerevisiae deletion strains, locus YPL256C, strain CLN2, hits give low values 1 | S. cerevisiae deletion strains, locus YPR119W, strain clb2, hits give low values 0.992 | S. cerevisiae deletion strains, locus YPR141C, strain kar3, hits give low values 1 | S. cerevisiae deletion strains, locus YPR163C, strain tif3, hits give low values 0.996 | S. cerevisiae deletion strains, locus YPR167C, strain met16, hits give low values 0.989 | S. cerevisiae deletion strains, strain wtn01, hits give low values 0.999 | S. cerevisiae strains, strain wild type, hits give low values 0.991
